# Laboratory results as given in PMC4336329 (PLoS ONE, 2015).
# Hit rate of the full screen: of about 310,000 compounds, about 14,000 (4.5%) showed an effect of 50% or more. The effect is printed as a negative number. The sample holds strong results, similar compounds and a random draw of the others, so the mix is not that of the screen.
# Molecular target: human ether-à-go-go-related gene (hERG) potassium channel (human, UniProt Q12809)
# Assay: primary screen, population patch clamp on CHO cells stably expressing hERG; higher = less effect of the substance
# 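Further: peak tail current of the secondary pulse compared with the same well before compound.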
# Chain of human ether-à-go-go-related gene (hERG) potassium channel (Q12809 whole entry, looked up): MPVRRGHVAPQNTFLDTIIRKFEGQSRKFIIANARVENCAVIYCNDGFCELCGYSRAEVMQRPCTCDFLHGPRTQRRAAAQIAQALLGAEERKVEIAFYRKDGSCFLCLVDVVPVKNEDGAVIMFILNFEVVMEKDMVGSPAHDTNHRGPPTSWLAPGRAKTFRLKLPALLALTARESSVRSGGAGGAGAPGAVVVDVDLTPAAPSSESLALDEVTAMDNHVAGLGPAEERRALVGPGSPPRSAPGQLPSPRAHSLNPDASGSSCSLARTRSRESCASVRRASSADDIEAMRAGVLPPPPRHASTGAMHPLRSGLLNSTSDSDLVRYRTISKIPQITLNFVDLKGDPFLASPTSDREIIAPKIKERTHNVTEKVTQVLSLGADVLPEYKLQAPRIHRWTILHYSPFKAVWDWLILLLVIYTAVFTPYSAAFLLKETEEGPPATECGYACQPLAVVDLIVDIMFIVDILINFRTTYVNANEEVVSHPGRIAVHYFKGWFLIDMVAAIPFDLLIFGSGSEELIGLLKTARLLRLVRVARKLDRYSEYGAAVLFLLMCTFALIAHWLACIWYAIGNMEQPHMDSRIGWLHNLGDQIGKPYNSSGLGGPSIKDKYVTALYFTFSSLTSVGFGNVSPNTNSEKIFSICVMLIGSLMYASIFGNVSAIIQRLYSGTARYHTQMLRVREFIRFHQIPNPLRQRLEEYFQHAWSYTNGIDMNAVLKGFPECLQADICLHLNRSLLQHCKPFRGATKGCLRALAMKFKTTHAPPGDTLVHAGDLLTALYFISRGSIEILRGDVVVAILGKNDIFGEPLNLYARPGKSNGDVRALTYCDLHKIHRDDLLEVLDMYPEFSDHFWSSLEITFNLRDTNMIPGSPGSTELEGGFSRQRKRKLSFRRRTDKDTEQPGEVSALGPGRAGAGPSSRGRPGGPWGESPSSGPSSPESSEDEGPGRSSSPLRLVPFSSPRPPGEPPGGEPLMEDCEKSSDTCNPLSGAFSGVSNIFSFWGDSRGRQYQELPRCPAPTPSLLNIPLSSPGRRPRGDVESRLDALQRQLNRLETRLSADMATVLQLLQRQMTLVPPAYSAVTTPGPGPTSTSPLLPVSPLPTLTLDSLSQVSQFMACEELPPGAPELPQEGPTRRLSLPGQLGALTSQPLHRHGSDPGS
row,SMILES,"hERG current change (%, negative = inhibition) at 10uM"
1,CC(C)(C)c1cc(NC(=O)CSc2nnc(NCc3ccccc3)s2)n(-c2ccccc2)n1,-50.1%
2,Cc1cccc(NC(=O)N2CCC(C(=O)c3ccc(F)cc3)CC2)c1,-40.6%
3,CCCCCN(C(=O)CCC(=O)OCC(=O)NCc1cccc(OC)c1)c1c(N)n(CCCC)c(=O)[nH]c1=O,-0.375%
4,CSc1nnc(CNC(=O)c2ccccc2)n1-c1cccc(C)c1,-6.07%
5,CCN1CCN(c2cc(C)c3cc(NC(=O)c4cccs4)ccc3n2)CC1,-55.1%
6,CCOc1ccccc1N1CCN(C(=O)CNC(=O)c2sc3ccccc3c2Cl)CC1,17.4%
7,Cc1nn(C)c(C)c1NC(=O)c1cnn2c(C(F)F)cc(-c3ccccc3)nc12,40.4%
8,O=C(Nc1ccccc1[N+](=O)[O-])c1ccc(S(=O)(=O)N2CCCC2)cc1,1.84%
9,CCOc1ccccc1OCCC(=O)OCC(=O)c1ccc[nH]1,-16.2%
10,CCOC(=O)c1c(CN2CCN(CCO)CC2)n(C)c2cc(Br)c(OC)cc12,-11.3%
11,Cc1cccc(N(C(=O)CNC(=O)c2ccco2)C(C(=O)NCC2CCCO2)c2ccccc2)c1 (stereo not shown),9.57%
12,CN(C)S(=O)(=O)c1cccc(COC(=O)Cc2c(F)cccc2Cl)c1,9.75%
13,COc1ccc(NC(=O)C2CCCN(C)C2)cc1OCC(C)C (stereo not shown),-1.9%
14,O=C(Cc1ccccc1)Nc1nnc(-c2cccc([N+](=O)[O-])c2)s1,5.44%
15,CN1CCN(c2ccccc2NC(=O)Cc2ccc(Cl)cc2)CC1,-73.4%
16,O=C(NCCCn1ccnc1)C(=O)Nc1ccccc1,11.8%
17,COc1cc(SC)ccc1C(=O)Nc1ccc(Br)cn1,14.4%
18,OCCC1CN(Cc2ccc3c(c2)CCO3)CCN1C1CCCC1 (stereo not shown),-12.7%
19,O=C(C1CCCO1)N1CCc2ccccc21 (stereo not shown),17.1%
20,O=[N+]([O-])c1ccc(NC(=S)N2CCN(c3ccccc3)CC2)cc1,-11.4%
21,Cc1[nH]n(-c2ccccc2)c(=O)c1N=Nc1ccccc1C(=O)O,1.85%
22,CCOC(=O)N1CCN(Cc2cn[nH]c2-c2cc3ccccc3o2)CC1,-34.4%

row,SMILES,"hERG current change (%, negative = inhibition) at 10uM"
1,Cl.O=C(CCN1CCCC1)Nc1ccccc1,4.69%
2,COc1ccc(C(=O)N/N=C/c2c(CO)cnc(C)c2O)cc1,-1.9%
3,CCCC(=O)Nc1cccc(NC(=O)c2ccc3c(c2)OCCO3)c1,5.87%
4,O=C(Nc1c2c(nn1-c1ccccc1)CS(=O)C2)c1ccco1 (stereo not shown),7.5%
5,O=C(CN(Cc1ccc(F)cc1)C(=O)c1csnn1)NCc1ccccc1,-31.6%
6,O=C(Cn1c(=O)n(Cc2ccc(F)cc2)c(=O)c2ccccc21)NCC1CCCO1 (stereo not shown),-2.66%
7,Cc1cc(NC(=O)C(C)SCC(=O)OCC(=O)N(Cc2ccccc2)C(C)(C)C)no1 (stereo not shown),-35.4%
8,Cc1ccc2c(c1)-c1c(cnn1CC(=O)N(Cc1ccco1)C1CCCCC1)CO2,-13%
9,COc1ccc(-c2ccc(OC)cc2)cc1,7.51%
10,O=C(CSc1ccc2nnc(-c3cccnc3)n2n1)c1ccccc1,-70%
11,CCN(CC)S(=O)(=O)c1ccc(NCCCn2ccnc2)c([N+](=O)[O-])c1,-57.2%
12,CCOC(=O)C1CCCN(Cc2c(Cl)cccc2Cl)C1 (stereo not shown),-6.47%
13,CCOC(=O)N1CCC(N2Cc3cccc(C(=O)Nc4ccc(N(CC)CC)cc4C)c3C2=O)CC1,-7.16%
14,CC1(C)NC(=O)N(CC(O)COC2CCCCC2)C1=O (stereo not shown),8.64%
15,Cc1cccnc1NC1=NCC(C)S1 (stereo not shown),3.1%
16,Cc1ccc(-n2nc(C(=O)O)cc2-c2ccccc2)cc1,14.5%
17,C=CC1CN(C(=O)OCC(Cl)(Cl)Cl)C2CC3c4ccc(OC)cc4NC3C3CC1C2CO3 (stereo not shown),-7.61%
18,Cc1ccc(-n2nc(C(=O)N3CCOCC3)cc2-c2ccc(Cl)cc2)cc1,-83.3%
19,CCNC(=S)NC1CC2CCCC(C1)N2Cc1ccc(C)cc1 (stereo not shown),-48.1%
20,Cc1ccc(C)c(-n2c(SCC(=O)NCC3CCCO3)nnc2-c2ccoc2C)c1 (stereo not shown),6.82%
21,O=C(/C=C/c1ccccc1)N/C(=C/c1ccccc1)C(=O)Nc1ccccc1O,-27.3%
